PAFAH1B3 FP inh – PAFAH1B3 (human) inhibition | Q15102 | inhibition, % at 3.39 µM | actives 0.28% (n = 340,000) | AID 492972 | recombinant PAFAH1B3, FP-rhodamine probe, fluorescence polarization;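 active = inhibition above the screen-wide average of all tested compounds plus 3 SD, cut at about 25% in these data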;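 also: 0% = enzyme with DMSO only and 100% = wells lacking PAFAH1B3 protein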
Rin1 Abl inh – inhibitors of human Rin1-Abl protein interaction | TR-FRET Rin1/Abl binding, biochemical | inhibition, % at 7.35 µM | actives 0.4% (n = 360,000); in the data active = inhibition above about 5%, passing the limit was not always enough
pPAFAH inh – pPAFAH (human) enzyme inhibition; recombinant pPAFAH, FP-rhodamine probe fluorescence polarization; inhibition, % at 3.39 µM; actives 1.5% (n = 330,000); AID 463082;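 active = inhibition above the mean inhibition across the screen plus 3 SD, cut at about 25% in these data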;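 also: inhibitors block binding of the rhodamine activity-based probe so polarization drops; 0% = enzyme with DMSO and 100% = wells lacking pPAFAH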
PAFAH2 FP inh – PAFAH2 (human) inhibition. Q99487. recombinant PAFAH2, FP-rhodamine activity probe, fluorescence polarization. inhibition, % at 3.39 µM. actives 0.99% (n = 340,000);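 active = inhibition above the mean over all tested compounds plus 3 SD, cut at about 30% in these data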;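 also: inhibitors block probe labeling of enzyme so polarization drops; 0% = enzyme with DMSO and 100% = wells lacking PAFAH2 protein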
PAFAH1B2 inh – blocks human PAF acetylhydrolase 1b catalytic subunit 2; AID 492953; actives 1.2% (n = 340,000); recombinant PAFAH1B2, FP-rhodamine activity probe, fluorescence polarization; inhibition, % at 3.39 µM;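 active = inhibition above the mean of all tested compounds plus 3 SD, cut at about 24% in these data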;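 also: 0% = enzyme with DMSO and 100% = wells lacking PAFAH1B2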
eLon inh – inhibitors of E. coli Lon protease; P0A9M0; purified E. coli Lon protease, fluorescence polarization; inhibition, % at 7.94 µM; actives 0.42% (n = 360,000); in the data active = inhibition above about 13%, passing the limit was not always enough;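 also: 0% = enzyme with probe and DMSO and 100% = no enzyme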
Target sequence (P0A9M0 whole entry, looked up): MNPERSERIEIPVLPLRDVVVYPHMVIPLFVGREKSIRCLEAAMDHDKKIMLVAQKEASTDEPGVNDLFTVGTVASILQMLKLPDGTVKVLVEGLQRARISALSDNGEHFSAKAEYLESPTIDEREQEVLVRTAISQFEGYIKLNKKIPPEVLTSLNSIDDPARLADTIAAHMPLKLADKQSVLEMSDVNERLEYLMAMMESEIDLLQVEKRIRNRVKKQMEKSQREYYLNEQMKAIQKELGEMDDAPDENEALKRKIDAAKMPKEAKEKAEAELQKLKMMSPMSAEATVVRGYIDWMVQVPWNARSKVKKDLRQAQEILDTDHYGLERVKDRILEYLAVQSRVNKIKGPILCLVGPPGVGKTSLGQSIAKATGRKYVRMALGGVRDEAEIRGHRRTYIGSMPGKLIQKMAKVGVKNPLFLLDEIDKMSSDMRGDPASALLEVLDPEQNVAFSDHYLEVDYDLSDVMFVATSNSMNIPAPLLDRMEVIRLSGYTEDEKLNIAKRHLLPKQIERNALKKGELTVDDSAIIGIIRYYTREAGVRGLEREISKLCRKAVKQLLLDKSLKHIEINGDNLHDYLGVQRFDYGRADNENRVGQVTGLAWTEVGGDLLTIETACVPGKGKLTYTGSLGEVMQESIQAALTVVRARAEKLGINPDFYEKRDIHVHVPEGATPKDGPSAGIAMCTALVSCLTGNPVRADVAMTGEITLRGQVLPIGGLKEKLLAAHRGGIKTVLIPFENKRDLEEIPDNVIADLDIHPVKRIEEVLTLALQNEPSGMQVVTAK
PAFAH2 confirm – PAFAH2 (human) inhibition, confirmed; shares compounds with PAFAH2 FP inh; recombinant PAFAH2, FP-rhodamine activity probe, fluorescence polarization; inhibition, % at 3.39 µM; actives 65% (n = 2,300);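 active = mean inhibition over three repeats above a set limit taken from the earlier primary screen, cut at about 30% in these data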;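 also: inhibitor blocks binding of rhodamine activity probe so polarization falls; 0% = enzyme with DMSO and 100% = wells lacking PAFAH2 protein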
Active calls of the source: *; x = no result shown. Shown are actives, neighbours in structure and some others; about 3.1% of the full set was active somewhere.

SMILES | PAFAH1B3 FP inh | Rin1 Abl inh | pPAFAH inh | PAFAH2 FP inh | PAFAH1B2 inh | eLon inh | PAFAH2 confirm
COc1cc(/C=C/C(=O)OCC(=O)N2CCCc3ccccc32)ccc1O | 6 | -3 | 5 | 51* | 2 | -10 | 41*
COc1cccc(/C=C/C(=O)OCC(=O)NCc2ccc3c(c2)OCO3)c1 | 6 | 2 | 2 | 35* | 4 | -3 | 17
CCOC(=O)N1CC=C2C(C#N)=C(N)C(C#N)(C#N)[C@H](c3cccs3)C2C1 (some centres not stated) | 8 | 1 | 3 | 8 | 8 | -1 | x
O=C(COC(=O)/C=C/c1ccccc1)NC1CCCCCC1 | 7 | 0 | x | 89* | 2 | -16 | 82*
O=C(NCc1ccncc1)C12CC3CC(CC(C3)C1)C2 | 0 | 4 | 1 | 5 | 9 | -11 | x
CC1CCCC(NC(=O)COC(=O)c2ccccc2[N+](=O)[O-])C1C (configuration not stated) | 1 | -4 | 7 | 65* | 6 | -9 | 57*
Cc1ccc(CN2C(=O)C(CC(C)C)Nc3ncnc(N4CCCCC4)c32)cc1 (configuration not stated) | x | 2 | x | x | x | -3 | x
COC(=O)[C@@H](NC(=O)c1cc(COc2cncc(Cl)c2)on1)c1ccccc1 | 2 | -1 | 0 | -5 | 4 | 1 | x
COc1ccccc1C(=O)OCC(=O)NC1CCCC1 | 6 | 3 | 5 | 38* | 11 | 5 | 22
COc1cc(/C=C/C(=O)OCC(=O)N2CCCc3ccccc32)ccc1OCC#N | 0 | -1 | 2 | 40* | -3 | 1 | 19
COc1cc(SC)ccc1C(=O)OCC(=O)NC1CCCC1 | 7 | 1 | 21 | 68* | 11 | 8 | 57*
COc1ccc(CCNC(=O)CSc2ccc3nnc(CCNC(=O)c4ccccc4)n3n2)cc1OC | 4 | 1 | 1 | -3 | 0 | -1 | x
Cc1cccc(CN2CCN(C3CN(Cc4ccc(F)cc4)S(=O)(=O)C3)CC2)c1 (configuration not stated) | x | 4 | x | x | x | -10 | x
COC(=O)c1ccncc1N | 2 | 3 | 2 | -1 | 4 | -14 | x
Nc1ccc(S(=O)(=O)Nc2nccs2)cc1N=Nc1ccccc1[N+](=O)[O-] | 21 | 1 | x | 54* | 14 | -4 | 37*
Cc1ccc(CNC(=O)CNC(=O)[C@@H]2Cc3ccccc3CN2)cc1 | 7 | 5 | 0 | -1 | 3 | 2 | x
CCc1noc(C)c1C(=O)OCC(=O)c1ccccc1OC | -2 | 2 | 2 | 2 | 5 | 2 | x
O=C(COC(=O)c1ccccc1)Nc1ccccc1Br | -7 | 0 | 10 | 36* | -2 | -10 | 25
C[C@H](CO)N1C[C@H](C)[C@H](CN(C)Cc2cncnc2)Oc2cc(Br)ccc2S1(=O)=O | x | 1 | x | x | x | -2 | x
Cc1ccc2cc(-c3noc(C4CCCCC4)n3)c(=O)[nH]c2c1 | -5 | 3 | -1 | 47* | -3 | 6 | 51*
O=C(COC(=O)/C=C/c1ccc(S(=O)(=O)N2CCOCC2)cc1)Nc1ccccc1F | 10 | -4 | 9 | 60* | 6 | -8 | 42*
Cc1cc(C)c2cc(C#N)c(NCCCN)nc2c1 | x | x | x | x | x | -8 | x
CCn1cnc2cc(NCc3ccc(Br)cc3)ccc21 | x | x | 9 | x | x | x | x
CC1CCN(S(=O)(=O)c2ccc(NC(=O)c3cccs3)cc2)CC1 | -2 | 3 | -3 | -15 | 21 | 6 | x
Cn1c(=O)c2cc(NC(=O)CCc3cccnc3)ccc2n1Cc1cccc(C(F)(F)F)c1 | x | 0 | x | x | x | 2 | x
SMILES | PAFAH1B3 FP inh | Rin1 Abl inh | pPAFAH inh | PAFAH2 FP inh | PAFAH1B2 inh | eLon inh | PAFAH2 confirm
CCc1ccc(CN(C)Cc2nc(COc3ccccc3)no2)nc1 | 8 | -1 | 10 | 30* | 0 | 0 | 13
Cc1ccc(S(=O)(=O)N2CCOCC2)cc1C(=O)NC(=S)N1CC(C)OC(C)C1 (configuration not stated) | 2 | -2 | 0 | 1 | 2 | -1 | x
Cc1cc(C)c(C)c(S(=O)(=O)Nc2cccc(S(=O)(=O)Nc3ccccc3C(=O)O)c2)c1C | 7 | 2 | 1 | 0 | 1 | 0 | x
COc1ccccc1NS(=O)(=O)c1ccc(C(=O)N2CCCCCC2)cc1 | 1 | 2 | 5 | 3 | 8 | 3 | x
COc1ccc(NC2CCCN(C(=O)CN3C(=O)c4ccccc4C3=O)C2)cc1OC (configuration not stated) | 0 | -1 | 1 | -5 | -3 | -3 | x
CC1=NN2C(=N)/C(=C\c3ccc(SCc4ccccc4)o3)C(=O)N=C2S1 | 4 | 2 | 14 | 32* | 19 | -27 | 33*
CCOc1ccc(C(=O)OCC(=O)NCCCc2ccccc2)cc1 | -2 | 1 | 13 | 55* | 1 | 8 | 35*
O=C(O)CCCC(=O)Nc1ccc(Cl)cc1 | 2 | 3 | 1 | 1 | 5 | 1 | x
CC(=O)NC(CC(=O)N(Cc1ccccc1)c1cccc(C)c1)c1ccccc1 (configuration not stated) | 4 | -2 | -4 | 3 | 2 | -6 | x
CCN(CC)S(=O)(=O)c1cccc(NC(=O)COC(=O)c2cc(C)oc2C)c1 | -3 | 3 | 4 | 39* | -4 | -14 | 39*
O=C(COC(=O)/C=C/c1ccc(C(F)(F)F)cc1)NCC1CCCO1 (configuration not stated) | -1 | 2 | 8 | 10 | 0 | -11 | x
Nc1c(C(=O)NCc2ccc3c(c2)OCO3)nnn1Cc1ccc(Br)cc1 | 0 | -1 | -8 | 4 | 3 | -1 | x
COc1cccc(CNC[C@H]2O[C@@H](n3ccc(N)nc3=O)[C@H](O)[C@@H]2O)c1OCc1ccc(F)cc1Cl | x | 0 | x | x | x | -5 | x
O=C(CCC(=O)N1CCCC1)Nc1ccc(Cl)c(Cl)c1 | 3 | 5 | 23 | 54* | -6 | 4 | 57*
COc1ccc(/C=C/C(=O)OCC(=O)NC2CCCC2)cc1 | -1 | -1 | 8 | 83* | -3 | -2 | 86*
COC(=O)c1cc(=O)nc(NN=Cc2ccc(C)cc2)s1 | x | 2 | x | x | x | 3 | x
CC(=O)c1cccc(NC(=O)COC(=O)c2n[nH]c3ccccc23)c1 | 0 | -3 | -8 | 47* | 4 | 1 | 39*
Cc1noc(C)c1COc1ccc(C(=O)OCC(=O)Nc2ccc3c(c2)OCO3)cc1 | 3 | -1 | 15 | 80* | 0 | -2 | 86*

Source: PubChem BioAssay (The Scripps Research Institute Molecular Screening Center)
